Test results as given in the supplement of paper PMC6089552.
Out of some 3,200 compounds screened, about 300 (9.4%) showed activity. Shown is part of a subset that was picked to be rich in actives.

System: A673/TR/shEF
Assay: cell viability (LOESS-normalised, relative to median of negative controls) (log2 ratio); higher = more viable cells (less compound effect), active = hit call of the paper (over 3 MAD below the median)
Conditions: treatment time: 72 h
Method in brief: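 A673/TR/shEF Ewing sarcoma cells (1,500 per well, 384-well plates) were grown with or without doxycycline to induce EWS-FLI1 shRNA knockdown, starting 24 h before compounds. Library compounds at two or more concentrations, with DMSO controls, were added for three days. Cell viability was read by CellTiter-Glo luminescence on an Envision reader, then LOESS-corrected per plate, divided by the median of negative controls and log2-transformed. Hits were wells at least three median absolute deviations from the median of all screened wells.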

[1] = 0.25 µM, library screen: screen1, EWS-FLI1 expression: high (no doxycycline)
[2] = 0.25 µM, library screen: screen1, EWS-FLI1 expression: low (doxycycline-induced shRNA knockdown)
[3] = 2.5 µM, library screen: screen1, EWS-FLI1 expression: high (no doxycycline)
[4] = 2.5 µM, library screen: screen1, EWS-FLI1 expression: low (doxycycline-induced shRNA knockdown)
[5] = 0.025 µM, library screen: screen1, EWS-FLI1 expression: high (no doxycycline)
[6] = 0.025 µM, library screen: screen1, EWS-FLI1 expression: low (doxycycline-induced shRNA knockdown)
[7] = 0.103 µM, library screen: screen3, EWS-FLI1 expression: high (no doxycycline)
[8] = 0.103 µM, library screen: screen3, EWS-FLI1 expression: low (doxycycline-induced shRNA knockdown)
[9] = 0.25 µM, library screen: screen2, EWS-FLI1 expression: high (no doxycycline)
[10] = 0.25 µM, library screen: screen2, EWS-FLI1 expression: low (doxycycline-induced shRNA knockdown)
[11] = 0.308 µM, library screen: screen3, EWS-FLI1 expression: high (no doxycycline)
[12] = 0.308 µM, library screen: screen3, EWS-FLI1 expression: low (doxycycline-induced shRNA knockdown)
[13] = 0.926 µM, library screen: screen3, EWS-FLI1 expression: high (no doxycycline)
[14] = 0.926 µM, library screen: screen3, EWS-FLI1 expression: low (doxycycline-induced shRNA knockdown)
[15] = 2.5 µM, library screen: screen2, EWS-FLI1 expression: high (no doxycycline)
[16] = 2.5 µM, library screen: screen2, EWS-FLI1 expression: low (doxycycline-induced shRNA knockdown)
[17] = 2.8 µM, library screen: screen3, EWS-FLI1 expression: high (no doxycycline)
[18] = 2.8 µM, library screen: screen3, EWS-FLI1 expression: low (doxycycline-induced shRNA knockdown)
[19] = 8.3 µM, library screen: screen3, EWS-FLI1 expression: high (no doxycycline)
[20] = 8.3 µM, library screen: screen3, EWS-FLI1 expression: low (doxycycline-induced shRNA knockdown)
[21] = 25 µM, library screen: screen1, EWS-FLI1 expression: high (no doxycycline)
[22] = 25 µM, library screen: screen1, EWS-FLI1 expression: low (doxycycline-induced shRNA knockdown)
[23] = 25 µM, library screen: screen3, EWS-FLI1 expression: high (no doxycycline)
[24] = 25 µM, library screen: screen3, EWS-FLI1 expression: low (doxycycline-induced shRNA knockdown)

Measured: cell viability (log2)

C=C1[C@@H]([C@@]2(C)C=CC(=O)C(C)(C)[C@@H]2CC(=O)OC)CC[C@@]2(C)C(c3ccoc3)OC(=O)[C@H]3O[C@]132 (stereo partly drawn)
inactive: [1] 0.109 | [2] 0.0181 | [3] 0.0641 | [4] 0.0727

CC(=O)O[C@@H]1CC2C(C)(C)[C@H](O)C[C@H](O)[C@]2(C)C2CC[C@@]3(C)[C@H](c4ccoc4)OC(=O)[C@H]4O[C@]43[C@@]21C (stereo partly drawn)
inactive: [1] 0.0571 | [2] 0.106 | [3] 0.13 | [4] 0.11

CO[C@H]1C=C[C@@]23c4cc5c(cc4CN(C[C@@H]2O)[C@H]3C1)OCO5
inactive: [1] 0.0568 | [2] 0.0269
active: [3] -0.415 | [4] -0.623

O[C@H]1[C@H]2c3cc4c(cc3CN3CCC(=C[C@@H]1O)[C@H]23)OCO4
inactive: [1] 0.0121 | [2] 0.0722 | [3] 0.0564 | [4] -0.019

CSc1ccc(CN2CCN(Cc3ccco3)CC2)cc1
inactive: [1] 0.0257 | [2] 0.0474 | [3] 0.00049 | [4] 0.109

CC[C@H](CO)Nc1nc(NCc2ccccc2)c2ncn(C(C)C)c2n1
active: [15] -0.591 | [16] -0.646
inactive: [5] 0.0954 | [6] 0.0682 | [7] 0.0283 | [8] -0.038 | [1] 0.0519 | [2] 0.0253 | [9] 0.213 | [10] 0.0581 | [11] 0.0653 | [12] 0.0646 | [13] -0.0162 | [14] 0.042 | [3] 0.0221 | [4] 0.0445 | [17] 0.0824 | [18] -0.0161 | [19] 0.118 | [20] 0.0527 | [21] -0.0359 | [22] 0.0272 | [23] 0.0337 | [24] 0.0206

CC(C)n1cnc2c(NCc3ccccc3)nc(NCCO)nc21
inactive: [5] 0.171 | [6] -0.0915 | [1] 0.129 | [2] -0.0331 | [9] 0.226 | [10] 0.0704 | [3] -0.011 | [4] 0.0676 | [15] 0.247 | [16] 0.0622 | [21] -0.0635 | [22] 0.0737

Cn1cnc2c(NCc3ccccc3)nc(NCCO)nc21
inactive: [5] 0.0452 | [6] 0.063 | [1] 0.0867 | [2] 0.0323 | [9] 0.272 | [10] 0.106 | [3] 0.0349 | [4] 0.0403 | [15] 0.208 | [16] 0.113 | [21] 0.00929 | [22] 0.0531

CN1C(=O)CCC1c1cccnc1 (stereo not drawn)
inactive: [9] 0.264 | [10] 0.181 | [15] 0.161 | [16] 0.0586

CN[C@H](Cc1ccccc1)C(=O)N1CCC[C@H]1C(=O)N[C@@H](Cc1c[nH]c2ccccc12)C(=O)C(F)(F)C(F)(F)F
inactive: [9] 0.168 | [10] 0.0679 | [15] 0.0864 | [16] 0.0322

C[C@H](CCC(=O)O)[C@H]1CC[C@H]2[C@@H]3C[C@H](O)C4C[C@H](O)CC[C@]4(C)[C@H]3CC[C@]12C (stereo partly drawn)
inactive: [1] 0.0369 | [2] -0.0168 | [3] 0.0626 | [4] -0.0216

CO[C@H]1C[C@@H]2CC[C@@H](C)[C@@](O)(O2)C(=O)C(=O)N2CCCC[C@H]2C(=O)O[C@H]([C@H](C)C[C@@H]2CC[C@@H](OCCO)[C@H](OC)C2)CC(=O)[C@H](C)/C=C(\C)[C@@H](O)[C@@H](OC)C(=O)[C@H](C)C[C@H](C)/C=C/C=C/C=C/1C
active: [7] -0.823 | [8] -0.667 | [11] -0.931 | [12] -0.779 | [13] -0.921 | [14] -0.761 | [17] -0.899 | [18] -0.779 | [19] -1.09 | [20] -0.731 | [23] -0.943 | [24] -0.733

CO[C@H]1C[C@@H]2CC[C@@H](C)[C@@](O)(O2)C(=O)C(=O)N2CCCC[C@H]2C(=O)O[C@H]([C@H](C)C[C@@H]2CC[C@@H](OC(=O)C(C)(CO)CO)[C@H](OC)C2)CC(=O)[C@H](C)/C=C(\C)[C@@H](O)[C@@H](OC)C(=O)[C@H](C)C[C@H](C)/C=C/C=C/C=C/1C
active: [7] -0.862 | [8] -0.712 | [11] -0.972 | [12] -0.713 | [13] -0.859 | [14] -0.683 | [17] -0.839 | [18] -0.886 | [19] -0.828 | [20] -0.678 | [23] -0.905 | [24] -0.717

CO[C@H]1CC2CC[C@@H](C)[C@@](O)(O2)C(=O)C(=O)N2CCCC[C@H]2C(=O)O[C@H]([C@H](C)C[C@@H]2CC[C@@H](OP(C)(C)=O)[C@H](OC)C2)CC(=O)[C@H](C)/C=C(\C)[C@@H](O)[C@@H](OC)C(=O)[C@H](C)C[C@H](C)/C=C/C=C/C=C/1C
active: [7] -0.93 | [8] -0.714 | [11] -0.852 | [12] -0.724 | [13] -0.888 | [14] -0.755 | [17] -0.837 | [18] -0.688 | [19] -0.983 | [20] -0.734 | [23] -1.05 | [24] -0.738

CO[C@H]1C[C@@H]2CC[C@@H](C)[C@@](O)(O2)C(=O)C(=O)N2CCCC[C@H]2C(=O)O[C@H]([C@H](C)C[C@@H]2CC[C@@H](O)[C@H](OC)C2)CC(=O)[C@H](C)/C=C(\C)[C@@H](O)[C@@H](OC)C(=O)[C@H](C)C[C@H](C)/C=C/C=C/C=C/1C
active: [7] -0.737 | [8] -0.644 | [11] -0.758 | [12] -0.612 | [13] -0.692 | [14] -0.65 | [17] -0.692 | [18] -0.756 | [19] -0.726 | [20] -0.651 | [23] -0.719 | [24] -0.63
